Screen size: about 310,000 compounds; about 14,000 (4.5%) showed an effect of 50% or more. The effect is printed as a negative number. What follows is part of a selection rich in strong results, with near analogues and random picks from the rest.
Biological target: human ether-à-go-go-related gene (hERG) potassium channel (human, UniProt Q12809)
Test: primary screen, population patch clamp on CHO cells stably expressing hERG; higher = less effect of the substance
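Note: peak tail current of the secondary pulse compared with the same well before compound.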

Sequence of human ether-à-go-go-related gene (hERG) potassium channel (Q12809 whole entry, looked up): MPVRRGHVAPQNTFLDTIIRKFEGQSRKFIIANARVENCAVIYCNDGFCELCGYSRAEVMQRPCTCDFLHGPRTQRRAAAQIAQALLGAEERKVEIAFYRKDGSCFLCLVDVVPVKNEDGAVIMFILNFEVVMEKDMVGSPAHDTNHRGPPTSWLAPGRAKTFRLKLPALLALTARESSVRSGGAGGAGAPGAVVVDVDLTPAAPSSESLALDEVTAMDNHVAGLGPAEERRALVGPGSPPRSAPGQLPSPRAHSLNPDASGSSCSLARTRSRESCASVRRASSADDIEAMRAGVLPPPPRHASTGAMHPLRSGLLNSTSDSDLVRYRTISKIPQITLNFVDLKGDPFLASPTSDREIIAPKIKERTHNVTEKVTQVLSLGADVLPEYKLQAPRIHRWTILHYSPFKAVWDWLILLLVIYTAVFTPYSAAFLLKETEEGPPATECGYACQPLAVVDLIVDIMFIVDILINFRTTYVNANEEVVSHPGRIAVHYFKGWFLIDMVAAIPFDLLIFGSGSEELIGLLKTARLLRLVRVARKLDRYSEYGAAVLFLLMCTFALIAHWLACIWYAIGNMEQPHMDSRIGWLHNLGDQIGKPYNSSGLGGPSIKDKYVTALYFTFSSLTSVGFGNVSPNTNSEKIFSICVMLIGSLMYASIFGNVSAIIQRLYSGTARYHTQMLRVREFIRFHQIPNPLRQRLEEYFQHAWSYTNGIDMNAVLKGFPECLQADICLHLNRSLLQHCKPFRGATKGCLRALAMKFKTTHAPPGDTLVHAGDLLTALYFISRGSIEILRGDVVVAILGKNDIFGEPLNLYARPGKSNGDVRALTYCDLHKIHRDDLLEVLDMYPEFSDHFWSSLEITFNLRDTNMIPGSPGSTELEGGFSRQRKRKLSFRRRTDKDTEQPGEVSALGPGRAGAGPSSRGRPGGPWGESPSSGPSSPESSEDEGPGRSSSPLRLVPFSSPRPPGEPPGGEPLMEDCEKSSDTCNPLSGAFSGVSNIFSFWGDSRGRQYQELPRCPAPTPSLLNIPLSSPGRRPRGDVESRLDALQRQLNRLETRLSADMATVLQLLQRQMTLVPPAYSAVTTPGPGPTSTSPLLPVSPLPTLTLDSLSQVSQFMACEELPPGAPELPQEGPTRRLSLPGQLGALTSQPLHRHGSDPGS

Compound	hERG current change (%, negative = inhibition) at 10uM [%]
O=c1[nH]c2ccccc2n1C1CCN(CCCC(c2ccc(F)cc2)c2ccc(F)cc2)CC1	-77.6
COc1ccc(C(=O)NC2CC3CCCC(C2)N3CC(C)C)cc1 (stereo not shown)	-34.7
COc1ccc(Oc2ccccc2/C=N/O)cc1	4.99
CCC(=O)n1nc(-c2ccccc2)nc1NCc1ccccc1	10.9
CCOC(=O)CSc1nc2cc3c(cc2cc1C#N)OCCO3	19
Cn1c(N2CCN(C(c3ccccc3)c3ccccc3)CC2)nc2ccccc21	-51.7
CCOC(=O)C1=C(COC(=O)[C@H](C)NS(=O)(=O)c2ccc(NC(C)=O)cc2)NC(=O)NC1C (stereo partly shown)	21.2
CC1(C)C(=O)N(c2ccccc2)C(=O)c2ccccc21	9.68
CC(Oc1ccc2c3c(c(=O)oc2c1)CCC3)C(=O)NC1CCN(Cc2ccccc2)CC1 (stereo not shown)	-47.9
O=C(C1CCC1)N1CCN(c2ccc(Cl)cc2)CC1	-5.33
CCCCOC(=O)C1=C(C)NC(=O)NC1c1ccc(N(C)C)cc1 (stereo not shown)	21.7
COc1cc(O)c(C(CC(=O)N2CCOCC2)c2ccc3c(c2)OCO3)c(OC)c1 (stereo not shown)	7.98
CC(=O)Nc1ccc(NC(=O)c2cc(S(=O)(=O)N3CCCCC3)ccc2C)cc1	5.45
COc1ccc(S(=O)(=O)N2CCN(CC(O)COc3ccc(C#N)cc3)CC2)cc1OC (stereo not shown)	-46.9
CCN1/C(=C/c2ccc3cc(C)ccc3[n+]2CC)Sc2ccc3sccc3c21.[I-]	-44.5
O=C(c1ccc(F)cc1)C1CCN(C(=S)Nc2ccc(F)cc2)CC1	-57.2
COc1ccc(C(=O)N2CCN(C3CCN(Cc4ccccc4)CC3)CC2)cc1OC	-42.8
Nc1nccnc1C(=O)OCC(=O)N1CCN(S(=O)(=O)c2ccc(Cl)cc2)CC1	-15.4
COc1ccc(NC(=O)c2sc3nc(C)nc(N4CCN(c5ccccn5)CC4)c3c2C)cc1Cl	-3.04
CC(NC(=O)c1ccc([N+](=O)[O-])cc1Cl)C1CC2CCC1C2 (stereo not shown)	-58.2
O=C(CSc1nnnn1-c1cccnc1)NCc1cccs1	9.62
COc1ccc(Cc2nnc(NC(=O)C(C)C)s2)cc1	11.2

Compound	hERG current change (%, negative = inhibition) at 10uM [%]
Cc1ccc2nc(N3C(=O)C(O)=C(C(=O)c4ccco4)C3c3ccc(C)o3)sc2c1.O=C(O)C(=O)O (stereo not shown)	1.65
COc1ccc(NC(=O)CCc2nnc3ccc(N4CCN(c5cccc(OC)c5)CC4)nn23)cc1	-22.8
CC/C(=N/N=C(\CC)c1ccccc1)c1ccccc1	5.16
COc1ccc(CN2CCN(CCC(C)C)C(CCO)C2)cc1Cn1cncn1 (stereo not shown)	1.78
CCCOc1ccccc1C(=O)N(Cc1cccc(Br)c1)C1CCS(=O)(=O)C1 (stereo not shown)	-35.4
O=C(Nc1cccnc1)/C(N=Nc1c(Cl)cccc1Cl)=C(\O)c1ccccc1	18.8
COc1ccc(S(=O)(=O)N2CCN(CC(=O)Nc3ccc(F)c(F)c3)CC2)cc1	-66.4
COc1ccc(Cn2cnc3c(N)c(C)c(C)cc32)cc1	5.13
CC(C)(O)C#Cc1ccc(CN2CCN(CCc3ccccc3)C(CCO)C2)s1 (stereo not shown)	-30.7
COc1ccc(C(CNCC(O)COc2c(C)ccc(C)c2C)N(C)C)cc1 (stereo not shown)	-44.1
Cc1ccc(CSCC(=O)Nc2ccc3c(c2)OCO3)cc1	-14.5
COc1ccc(CNC(=O)C(=O)NCC2OCCN2S(=O)(=O)c2cccs2)cc1 (stereo not shown)	-4.34
Cc1csc(NC(=O)CSc2nnc3ncccn23)n1	-14.3
O=C(c1cc(C2CC2)on1)N1CCN(c2ccc(F)cc2)CC1	-43.4
Cc1cccc(OCC(=O)Nc2cccc(-c3nnc(-c4ccccc4)o3)c2)c1C	-4.37
N#CC1(NC(=O)CSc2nnc(-c3ccccc3F)o2)CCCCC1	-13.1
O=C(NCC1CCCO1)c1cnn2c1NC(c1ccccc1)CC2C(F)(F)F (stereo not shown)	1.68
CCCN1CCC(=O)N(CCO)CC1	-3.79
COc1ccccc1N1CCN(CC(O)c2ccccc2)CC1 (stereo not shown)	-8.46
CCn1c(=O)c(C(=O)NCCCO)c(O)c2ccccc21	10.1
Fc1ccccc1Cc1noc(CN2CCN(C/C=C/c3ccccc3)CC2)n1	-74
COc1cc(OC)cc(C(=O)N2CCN(C3CCCCC3)CC2)c1.O=C(O)C(=O)O	-23.4

Compound	hERG current change (%, negative = inhibition) at 10uM [%]
Br.CCn1c2c(c(=N)c3ccccc31)CCC2	5.12
COc1ccc(NC(=O)c2nn(C34CC5CC(CC(C5)C3)C4)cc2[N+](=O)[O-])cc1	-0.0263
O=C(Nc1ncc2c(n1)CC(c1ccccc1)CC2=O)c1ccco1 (stereo not shown)	-21.9
O=C1CSc2ccccc2N1Cc1ccccc1F	-55.8
Cc1ccc(S(=O)(=O)N(CC(=O)NCc2ccncc2)Cc2ccccc2F)cc1	-78.6
COc1cccc(C(C(=O)NC2CCCC2)N(C(=O)c2ccco2)c2ccc(C(C)=O)cc2)c1OC (stereo not shown)	-13.3
CC(C)C12CCC(C(=O)O)C(C1)C(=O)O2 (stereo not shown)	13.9
CCOc1ccc2c(c1)c(N=NC(N)=S)c(O)n2C	1.21
Cc1ccc(NC(=O)CSc2ccc3nnc(-c4cccnc4)n3n2)cc1	-53.1
C/[N+]([O-])=C\c1coc2ccccc2c1=O	-1.4
COc1ccc(/C=N/Nc2ncc(C(F)(F)F)cc2Cl)cc1OC	3
O=C(/C=C/c1ccc2ccccc2n1)N1CCN(S(=O)(=O)c2ccccc2F)CC1	-15.9
Cc1ccc(OCC(=O)O/N=C(\N)c2ccccn2)cc1C	-11.3
Cc1cc(C(=O)N2CCCC(N3CCN(c4cccc(C(F)(F)F)c4)CC3)C2)no1 (stereo not shown)	-2.14
CN(C)c1ccc(C2SCCN2C(=O)c2ccc([N+](=O)[O-])cc2)cc1 (stereo not shown)	-66.7
CC[C@H](C)Cc1cn([C@@H](CCCN=C(NC(=O)OC(C)(C)C)NC(=O)OC(C)(C)C)C(=O)NCCCCCCCCCCC(=O)N2CCN(C(=O)OC(C)(C)C)CC2)nn1	4.2
Br.Clc1ccc(C2=CSC3=NCCN23)cc1Cl	-48.2
CC(CCc1ccccc1)NCC#N.Cl (stereo not shown)	18.9
N=C1/C(=C\c2ccc(-c3cccc(C(=O)O)c3)o2)C(=O)N=C2SC=C(c3ccccc3)N12	0.469
CN(CC(=O)N1CCN(c2ccccn2)CC1)S(=O)(=O)c1ccc(Cl)cc1	-46.2
CCOC(=O)C1CCN(C(=O)C2CCCN(S(=O)(=O)c3ccc(OC)c(Cl)c3)C2)CC1 (stereo not shown)	-67.2
O=C(Nc1ccc(CN2CCCCC2)cc1)c1cccc(Br)c1	-86.7

Compound	hERG current change (%, negative = inhibition) at 10uM [%]
O=C(NC1CCN(Cc2ccccc2)CC1)c1ccc(CS(=O)c2ccc(F)cc2)o1 (stereo not shown)	-22.4
COc1ccc(CCN(C)CC(O)COc2c(C)ccc(C)c2C)cc1OC (stereo not shown)	-76
C=CCn1c(=O)c2ccccc2n2c(SCC(N)=O)nnc12	2.96
CCOc1ccc(C(=O)OCC(=O)NCCCc2ccccc2)cc1	0.425
O=C1C2CCCCN2C(=O)N1CCCCN1CCN(c2ccc([N+](=O)[O-])cc2)CC1 (stereo not shown)	-75.8
CC1(C)CC2CC(C)(CN2CC(O)COc2ccccc2)C1.O=C(O)C(=O)O (stereo not shown)	-41.5
Cc1ccc(-c2cc(=O)c3ccccc3[nH]2)cc1	13.6
O=C1N(CCCCN2C(=O)C3(OCCO3)c3ccccc32)c2ccccc2C12OCCO2	6.9
O=C(CCNC(=O)C1CCN(S(=O)(=O)c2ccc(F)cc2)CC1)Nc1nccs1	15.5
CCOC(=O)C1(C(F)(F)F)N=C(N(C)C)OC(N(C)C)=N1	5.29
CN(C)NC(=S)Nc1ccc(S(=O)(=O)N2CCCCC2)cc1	-5.26
CC1CC(C)CN(CCCNC(=O)CN2C(=O)CSc3ccc(S(=O)(=O)N4CCOCC4)cc32)C1 (stereo not shown)	15.8
CCN(CC)CCn1c2c(c(SCC(=O)Nc3nc(C)cs3)nc1=O)CCCC2	-70.1
O=C(COc1ccc(Cl)cc1Cl)Nc1ccc(CN2CCCCC2)cc1	-67.9
CN1CCN(S(=O)(=O)c2cccc(C(=O)Nc3sccc3C(N)=O)c2)CC1	-75.4
O=C(CNC(=O)C1COc2ccccc2O1)N/N=C\c1ccccc1Cl (stereo not shown)	4.64
CCOc1ccc(CN2CCN(C3CCC3)CC2CCO)cc1 (stereo not shown)	-19.2
COC(=O)c1nn(-c2ccc(F)cc2)ccc1=O	8.12
COc1ccc(NC(C)=O)cc1NC(=O)CN1CCN(S(=O)(=O)c2ccc(C(C)C)cc2)CC1	-9.86

From article PMC4336329 (PLoS ONE, 2015)
